From PubChem BioAssay (EPA / NIEHS)
Active and inactive are the calls of the source. How the source made its calls: active means hit-call score of the fitted dose curve at least 0.9, where 1 is the maximum; inactive means score below 0.9.

How the values were obtained:
Conditions in all cases: mRNA level, 48 h; actives raise or lower the signal
[1] = read-out: Cytochrome P450 7A1 (Homo sapiens) (UniProt P22680); test: LTEA_HepaRG_CYP7A1: Life Technologies and Expression Analysis (LTEA) Assay for Cytochrome P450 7A1 (CYP7A1) using HepaRG (AID 2283496)
Outline: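 HepaRG, 48 h exposure, 8-pt half-log series from 100 uM, 0.5% DMSO vehicle, duplicates. Readout: TaqMan qRT-PCR mRNA vs three housekeeping genes; bidirectional curve fit against DMSO baseline.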

[2] = read-out: Glutathione S-Transferase (GSTA2), GSTA2 (gene 2939); test: LTEA_HepaRG_GSTA2: Life Technologies and Expression Analysis (LTEA) Assay for Glutathione S-Transferase (GSTA2) using HepaRG (AID 2283497)
Outline: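 qRT-PCR readout of GSTA2 transcript, normalized to three housekeeping genes, fitted bidirectionally against 0.5% DMSO baseline. Differentiated HepaRG cells received compound for 48 h at 8 concentrations (top 100 uM, half-log steps).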

[3] = read-out: Glutamate-cysteine ligase catalytic (GCLC), GCLC (gene 2729); test: LTEA_HepaRG_GCLC: Life Technologies and Expression Analysis (LTEA) Assay for Glutamate-cysteine ligase catalytic (GCLC) using HepaRG (AID 2283498)
Outline: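 HepaRG, 48 h exposure, 8-pt half-log series from 100 uM, 0.5% DMSO vehicle; TaqMan qRT-PCR for GCLC mRNA, housekeeping-normalized; bidirectional curve fit vs DMSO baseline.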

[4] = read-out: growth arrest and DNA damage 45 (GADD45G), GADD45G (gene 10912); test: LTEA_HepaRG_GADD45G: Life Technologies and Expression Analysis (LTEA) Assay for growth arrest and DNA damage 45 (GADD45G) using HepaRG (AID 2283499)
Outline: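 Gain or loss of GADD45G mRNA, quantified by TaqMan qRT-PCR against three housekeeping genes, is fitted in both directions relative to 0.5% DMSO. Human HepaRG cultures receive test chemical for 48 h at up to 100 uM.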

[5] = read-out: Glutamate-cysteine ligase regulatory (GCLM), GCLM (gene 2730); test: LTEA_HepaRG_GCLM: Life Technologies and Expression Analysis (LTEA) Assay for Glutamate-cysteine ligase regulatory (GCLM) using HepaRG (AID 2283500)
Outline: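 GCLM expression quantified by qRT-PCR, normalized to three housekeeping genes, after 48 h chemical treatment of HepaRG cells in duplicate at 8 concentrations (top 100 uM, half-log steps, 0.5% DMSO). Changes fitted both directions against vehicle.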

[6] = read-out: Glutathione S-transferase M3 (GSTM3), GSTM3 (gene 2947); test: LTEA_HepaRG_GSTM3: Life Technologies and Expression Analysis (LTEA) Assay for Glutathione S-transferase M3 (GSTM3) using HepaRG (AID 2283501)
Outline: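 HepaRG, plated 48 h, then serum-free induction medium; test chemical 48 h, duplicate; 100 uM top, half-log x8, 0.5% DMSO. Read-out: GSTM3 mRNA (TaqMan qRT-PCR, Fluidigm array). Bidirectional fit vs DMSO.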

[7] = read-out: Heat shock 70 kDa protein 1 (HSPA1A), gene 3303; test: LTEA_HepaRG_HSPA1A: Life Technologies and Expression Analysis (LTEA) Assay for Heat shock 70 kDa protein 1 (HSPA1A) using HepaRG (AID 2283502)
Outline: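 HSPA1A expression measured by qRT-PCR with ACTB/GAPDH/POLR2A normalization; curves fitted in both directions relative to DMSO vehicle. Exposure: 48 h in HepaRG cells, duplicate 8-point half-log series from 100 uM, 0.5% DMSO, serum-free induction medium.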

[8] = read-out: Hypoxia-inducible factor 1-alpha (Homo sapiens) (UniProt Q16665); test: LTEA_HepaRG_HIF1A: Life Technologies and Expression Analysis (LTEA) Assay for Hypoxia-inducible factor 1 (HIF1A) Trancription factor using HepaRG (AID 2283503)
Outline: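 HIF1A transcript level read by qRT-PCR (ACTB, GAPDH, POLR2A normalization) after 48 h chemical exposure of HepaRG cultures. Eight half-log concentrations, top 100 uM, 0.5% DMSO vehicle, duplicates; bidirectional curve fit against DMSO baseline.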

[9] = read-out: 3-Hydroxy-3-Methylglutaryl-CoA Synthase 2 (HMGCS2), HMGCS2 (gene 3158); test: LTEA_HepaRG_HMGCS2: Life Technologies and Expression Analysis (LTEA) Assay for 3-Hydroxy-3-Methylglutaryl-CoA Synthase 2 (HMGCS2) using HepaRG (AID 2283504)
Outline: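 HepaRG, plated 48 h then switched to serum-free induction media; cmpd 8-pt, max 100 uM, 1/2-log, 0.5% DMSO, n=2, 48 h. HMGCS2 mRNA by Fluidigm TaqMan qRT-PCR, ACTB/GAPDH/POLR2A norm; bidirectional fit vs DMSO.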

HGF (gene 3082) = test: LTEA_HepaRG_HGF: Life Technologies and Expression Analysis (LTEA) Assay for Hepatocyte Growth Facto (HGF) using HepaRG (AID 2283505)
Outline: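 Read-out is HGF transcript level by qRT-PCR, normalized to three housekeeping genes, fitted bidirectionally against 0.5% DMSO vehicle. Human HepaRG cells received test chemicals for 48 h at up to 100 uM.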

[10] = read-out: Insulin Like Growth Factor 1 (IGF1), IGF1 (gene 3479); test: LTEA_HepaRG_IGF1: Life Technologies and Expression Analysis (LTEA) Assay for Insulin Like Growth Factor 1 (IGF1) using HepaRG (AID 2283506)
Outline: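 Expression measured by TaqMan qRT-PCR on a Fluidigm array, with three housekeeping genes for normalisation, after 48 h treatment of HepaRG cells. Top concentration 100 uM with half-log steps, 0.5% DMSO vehicle, bidirectional fit.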

[11] = read-out: Intercellular Adhesion Molecule 1 (ICAM1), ICAM1 (gene 3383); test: LTEA_HepaRG_ICAM1: Life Technologies and Expression Analysis (LTEA) Assay for Intercellular Adhesion Molecule 1 (ICAM1) using HepaRG (AID 2283507)
Outline: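 Readout is qRT-PCR mRNA level, normalized to three housekeeping genes and fitted bidirectionally against 0.5% DMSO vehicle. Human HepaRG cultures received compound for 48 h, top concentration 100 uM with half-log dilutions.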

[12] = read-out: Insulin-like growth factor-binding protein 1 (IGFBP1), IGFBP1 (gene 3484); test: LTEA_HepaRG_IGFBP1: Life Technologies and Expression Analysis (LTEA) Assay for Insulin-like growth factor-binding protein 1 (IGFBP1) using HepaRG (AID 2283508)
Outline: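 Thawed HepaRG cells are plated for 48 h, switched to serum-free induction medium, then dosed in duplicate for another 48 h (100 uM top, half-log steps). Lysates in RLT go to qRT-PCR, and gain or loss of signal is fitted relative to vehicle.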

[13] = read-out: Interleukin 6 (IL6), IL6 (gene 3569); test: LTEA_HepaRG_IL6: Life Technologies and Expression Analysis (LTEA) Assay for Interleukin 6 (IL6) using HepaRG (AID 2283509)
Outline: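 qRT-PCR read-out of IL6 transcript, normalized to three housekeeping genes, after 48 h chemical exposure of HepaRG cells; 8-point half-log series, top 100 uM, 0.5% DMSO vehicle. Bidirectional curve fitting against DMSO baseline.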

[14] = read-out: Interleukin 6 Receptor (IL6R), IL6R (gene 3570); test: LTEA_HepaRG_IL6R: Life Technologies and Expression Analysis (LTEA) Assay for Interleukin 6 Receptor (IL6R) using HepaRG (AID 2283510);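 on AC50: differentiated human HepaRG liver cells in serum-free induction medium; TaqMan qRT-PCR signal normalized to ACTB GAPDH and POLR2A housekeeping genes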
Outline: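 IL6R transcript level by qRT-PCR after 48 h chemical exposure (8-point, half-log, max 100 uM, 0.5% DMSO vehicle) of HepaRG cells in serum-free induction medium. Normalized to three housekeeping genes; curves fitted in both directions relative to DMSO.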

[15] = read-out: Potassium channel subfamily K member 1 (KCNK1), KCNK1 (gene 3775); test: LTEA_HepaRG_KCNK1: Life Technologies and Expression Analysis (LTEA) Assay for Potassium channel subfamily K member 1 (KCNK1) using HepaRG (AID 2283511)
Outline: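 HepaRG, 48 h exposure, 8-pt half-log series top 100 uM, 0.5% DMSO vehicle, duplicates. Readout: KCNK1 transcript by qRT-PCR (Fluidigm array), housekeeping-normalized; bidirectional curve fit relative to DMSO baseline.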

[16] = read-out: JUN Transcription Factor, JUN (gene 3725); test: LTEA_HepaRG_JUN: Life Technologies and Expression Analysis (LTEA) Assay for JUN Transcription Factor using HepaRG (AID 2283513)
Outline: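 mRNA measured by TaqMan qRT-PCR after 48 h chemical exposure of HepaRG cultures; normalization to three housekeeping genes. Duplicate eight-point half-log curves from 100 uM in 0.5% DMSO; gain or loss fitted against DMSO baseline.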

[17] = read-out: Lipase C (LIPC), LIPC (gene 3990); test: LTEA_HepaRG_LIPC: Life Technologies and Expression Analysis (LTEA) Assay for Lipase C (LIPC) using HepaRG (AID 2283514)
Outline: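 HepaRG, 48 h exposure, 8-pt half-log series from 100 uM in 0.5% DMSO, duplicates. Readout: LIPC mRNA by Fluidigm qRT-PCR, housekeeping-normalized (ACTB/GAPDH/POLR2A). Gain or loss fitted bidirectionally against DMSO baseline.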

[18] = read-out: Lipoprotein lipase (LPL), LPL (gene 4023); test: LTEA_HepaRG_LPL: Life Technologies and Expression Analysis (LTEA) Assay for Lipoprotein lipase (LPL) using HepaRG (AID 2283515)
Outline: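 HepaRG, 48 h exposure, 8-pt half-log dilutions from 100 uM, 0.5% DMSO vehicle, duplicates; qRT-PCR (Fluidigm array) of LPL mRNA vs housekeeping genes; bidirectional curve fit relative to DMSO baseline.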

[19] = read-out: Keratin 19 (KRT19), KRT19 (gene 3880); test: LTEA_HepaRG_KRT19: Life Technologies and Expression Analysis (LTEA) Assay for Keratin 19 (KRT19) using HepaRG (AID 2283512)
Outline: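 KRT19 transcript levels, measured by Fluidigm qRT-PCR against three housekeeping genes, are fitted for gain or loss of signal relative to DMSO. Human HepaRG cells receive test chemicals (top 100 uM, half-log steps, 0.5% DMSO) for 48 hours.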

Measured: AC50

Hypoxia-inducible factor 1-alpha (Homo sapiens), sequence (Q16665 whole entry, looked up): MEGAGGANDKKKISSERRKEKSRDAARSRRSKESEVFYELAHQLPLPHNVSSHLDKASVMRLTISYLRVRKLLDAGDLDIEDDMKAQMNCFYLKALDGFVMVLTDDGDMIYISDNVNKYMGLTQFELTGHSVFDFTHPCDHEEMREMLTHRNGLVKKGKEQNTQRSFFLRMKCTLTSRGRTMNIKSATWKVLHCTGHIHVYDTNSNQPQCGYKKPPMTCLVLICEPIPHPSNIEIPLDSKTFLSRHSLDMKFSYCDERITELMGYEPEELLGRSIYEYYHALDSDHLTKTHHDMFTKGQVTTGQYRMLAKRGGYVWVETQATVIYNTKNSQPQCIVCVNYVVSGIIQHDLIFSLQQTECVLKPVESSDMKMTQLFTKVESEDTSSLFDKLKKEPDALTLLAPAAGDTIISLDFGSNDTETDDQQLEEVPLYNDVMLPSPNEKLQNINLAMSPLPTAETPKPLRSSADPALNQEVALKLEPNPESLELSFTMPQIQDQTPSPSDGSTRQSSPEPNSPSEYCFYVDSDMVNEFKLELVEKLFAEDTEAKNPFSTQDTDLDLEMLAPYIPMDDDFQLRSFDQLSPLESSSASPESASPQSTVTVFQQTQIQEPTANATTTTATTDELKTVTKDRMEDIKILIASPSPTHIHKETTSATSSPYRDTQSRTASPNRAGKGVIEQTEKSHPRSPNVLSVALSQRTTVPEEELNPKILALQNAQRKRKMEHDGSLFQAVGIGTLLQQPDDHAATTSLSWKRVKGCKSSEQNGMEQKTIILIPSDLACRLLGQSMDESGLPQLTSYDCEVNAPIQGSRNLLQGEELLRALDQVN

CCOP(=O)(NC(C)C)Oc1ccc(SC)c(C)c1 (stereo not given)
inactive: [2] | [3] | [4] | [5] | [6] | [7] | [8] | HGF (gene 3082) | [11] | [12] | [13] | [14] | [15] | [16] | [17] | [18]
active: [1] 3.62 µM | [9] 18.8 µM | [10] 50 µM

CCOP(=S)(OCC)SCCSCC
inactive: [1] | [2] | [3] | [4] | [5] | [6] | [7] | [8] | HGF (gene 3082) | [11] | [12] | [13] | [14] | [15] | [19] | [17]

CCCCOC(=O)[C@@H](C)Oc1ccc(Oc2ccc(C#N)cc2F)cc1
inactive: [1] | [2] | [3] | [4] | [5] | [6] | [7] | [8] | HGF (gene 3082) | [10] | [11] | [12] | [13] | [14] | [15] | [17]

CCC(CC)Nc1c([N+](=O)[O-])cc(C)c(C)c1[N+](=O)[O-]
active: [10] 61.1 µM | [19] 50 µM
inactive: [1] | [2] | [3] | [4] | [5] | [6] | [7] | [8] | [9] | HGF (gene 3082) | [11] | [12] | [13] | [14] | [15] | [16] | [17] | [18]

CC[C@H](C)[C@H]1O[C@]2(C=C[C@@H]1C)C[C@@H]1C[C@@H](C/C=C(\C)[C@@H](O[C@H]3C[C@H](OC)[C@@H](O[C@H]4C[C@H](OC)[C@@H](NC)[C@H](C)O4)[C@H](C)O3)[C@@H](C)/C=C/C=C3\CO[C@@H]4[C@H](O)C(C)=C[C@@H](C(=O)O1)[C@]34O)O2
inactive: [1] | [6] | HGF (gene 3082) | [19] | [17]
active: [2] 23.3 µM | [3] 50 µM | [4] 2.78 µM | [7] 20.4 µM | [8] 74.3 µM | [9] 12.5 µM | [10] 27.7 µM | [11] 28.9 µM | [12] 14.6 µM | [13] 21.3 µM | [14] 22.6 µM | [15] 22.5 µM

CSc1nc(NC(C)C)nc(NC(C)C)n1
inactive: [3] | [5] | [6] | [7] | [8] | HGF (gene 3082) | [11] | [12] | [13] | [14] | [15] | [19] | [16] | [17]
active: [1] 50 µM | [2] 81.6 µM | [4] 64.7 µM | [10] 20.7 µM

CCOP(=O)(SC(C)CC)N1CCSC1=O (stereo not given)
active: [1] 32.3 µM | [10] 21 µM | [17] 25.6 µM
inactive: [2] | [3] | [4] | [5] | [7] | [8] | [11] | [12] | [13] | [14] | [15]
